Only some compounds are listed: those with a hit (about 3.1% of all), similar ones and a draw of the others.
miR122 inh: inhibitors of miR-122 in Huh7 cells; activation (reporter increase), % at 12.5 µM; Huh7 miR-122 Renilla luciferase sensor, 48 h; neutral wells = 0, positive control = 100; hit rate 0.3% among 340,000;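 active = mean replicate activation score at least 90 and every replicate individually at or above 90; inconclusive = only one of the two criteria met; inactive = neither criterion met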;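 note: higher luciferase means less miR-122 activity so hits act as miR-122 inhibitors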
INS-1E GSIS act: primary screen for activators of insulin secretion dependent on glucose, INS-1E cells, GLuc reporter luminescence | INS-1E GLuc reporter insulin secretion, 2-3 h | activation, % at 16.6 µM | hit rate 0.61% among 370,000;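 active = lowest replicate activation of at least 40%, so every replicate reaches that level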
Env fusion inh: inhibitors of HIV Env-mediated cell fusion. HeLa-JRFL Env/CEM21 cell fusion, luciferase. inhibition, % at 12.3 µM. hit rate 1.1% among 360,000;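 active = mean replicate inhibition score of at least 50 and every replicate individually at or above 50; inconclusive = only one of the two criteria met; inactive = mean below 50 and not all replicates reaching 50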
PAX8 reporter: PAX8 transcriptional activity inhibition | RMG-I TPO-luciferase reporter, SteadyGlo, 24 h | inhibition, % at 12.6 µM | hit rate 1.2% among 360,000 | AID 652154;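 active = mean replicate inhibition at least 60% with every replicate also reaching 60%; inconclusive = only one of the two criteria is met; inactive = mean below 60% and not all replicates reaching 60%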;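 note: luciferase light reporting Pax8 driven TPO promoter activity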
EWS-Fli block: EWS/Fli transcriptional activity inhibition; A673 NR0B1-luciferase reporter, viability-normalised; inhibition, % at 12.6 µM; hit rate 0.67% among 350,000;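 active = mean inhibition of at least 50% after viability correction, with every replicate also passing that limit; inconclusive = mean reaches 50% but only one of two replicates passes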;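 note: firefly luciferase signal divided by Alamar Blue viability fluorescence both relative to DMSO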
Statin myotox sup: suppression of simvastatin myotoxicity; C2C12 myotubes + simvastatin, ATP luminescence, 48 h; scaled: DMSO 0, geranylgeraniol control 100; rescue of ATP level, % at 7.49 µM; hit rate 0.78% among 330,000; AID 602340;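 active = mean ATP rescue above about 67%, or every replicate alone reaching that limit, limit read from the data, passing the limit was not always enough; inconclusive = no clear call, values can overlap the other calls; inactive = mean under the limit and some replicate under it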;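 note: myotubes were challenged with 10 µM simvastatin during compound exposure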
Of the large screens only hits and unclear results are named; the others gave an inactive call; ! = repeats disagree; [ ] = remark or other dose.

CO[C@@H]1CN(C)C(=O)c2ccc(NC(=O)NC3CCCCC3)cc2OC[C@@H](C)N(C(=O)NC2CCCCC2)C[C@H]1C	none (no result: Env fusion inh, PAX8 reporter)
CC(C)N=c1scc(-c2cccs2)n1/N=C/c1ccc(O)c(O)c1O	none (no result: miR122 inh, EWS-Fli block, Statin myotox sup)
O=C(CCCOc1ccccc1)N1CCCCC1	Statin myotox sup 94 (no result: INS-1E GSIS act, Env fusion inh, PAX8 reporter, EWS-Fli block)
Cc1ccc(S(=O)(=O)N[C@H]2C=C[C@H](CC(=O)NCCCN(C)C)O[C@H]2CO)cc1	none (no result: miR122 inh)
CCOc1ccc(NCc2cccn2-c2nnc(N3CCC(C(=O)NCCCN4C(C)CCCC4C)CC3)s2)cc1 (configuration not stated)	Statin myotox sup 102
CCCOc1ccc(C(O)(CCN2CCCCC2)c2ccccc2OC)cc1 (configuration not stated)	Statin myotox sup 87
CO[C@@H]1CN(C)C(=O)c2ccc(NS(C)(=O)=O)cc2OC[C@@H](C)N(Cc2ccccc2)C[C@H]1C	none (no result: miR122 inh, Env fusion inh, PAX8 reporter, EWS-Fli block, Statin myotox sup)
Cc1ccc2c(c1)nnn2C1CCN(S(=O)(=O)c2ccc(C(=O)O)cc2)CC1	none (no result: miR122 inh, Statin myotox sup)
CC(=O)Nc1cc(C(=O)NCc2ccco2)ccc1Sc1ccc(Cl)cc1	none (no result: miR122 inh, INS-1E GSIS act, Statin myotox sup)
O=C(NC1CCN(C(=O)NCc2ccccc2)CC1)c1ccco1	Statin myotox sup 101 (no result: INS-1E GSIS act, PAX8 reporter, EWS-Fli block)
Cc1ccnc(NC(=O)CCC(=O)c2cccs2)c1	PAX8 reporter inconclusive, EWS-Fli block 78 (no result: miR122 inh)
Cc1ccc(NC(=O)c2ccc(Cl)c(S(=O)(=O)N3CCCCCC3)c2)nc1	Env fusion inh 61 (no result: Statin myotox sup)
CCc1nnc(NC(=O)Cn2c(=O)oc3ccccc32)s1	Statin myotox sup 140 (no result: Env fusion inh, PAX8 reporter, EWS-Fli block)
C/C=C/c1ccc(C2[C@@H]3CN(C(=O)CN4CCOCC4)C[C@H]2N3)cc1 (some centres not stated)	none (no result: miR122 inh, Env fusion inh, Statin myotox sup)
COC(=O)[C@@H]1[C@@H](CO)[C@@H]2Cn3c(ccc(-c4cccc(C(=O)N(C)C)c4)c3=O)[C@@H]2N1C	none (no result: Env fusion inh)
COCCn1c(SCC(=O)Nc2ccc(S(N)(=O)=O)cc2)nc2ccccc21	none (no result: INS-1E GSIS act, Env fusion inh, PAX8 reporter, EWS-Fli block, Statin myotox sup)
O=C(/C=C/c1ccc([N+](=O)[O-])cc1)c1ccccc(=O)c1O	EWS-Fli block 61 (no result: Statin myotox sup)
CC(=O)N(C)C[C@H]1Oc2ncc(-c3cncnc3)cc2C(=O)N([C@H](C)CO)C[C@H]1C	none (no result: PAX8 reporter)
COc1ccc(-n2nc([N+](=O)[O-])c(=NCc3cccnc3)n2O)cc1	PAX8 reporter 146 (no result: INS-1E GSIS act, Env fusion inh)
Cn1cc(CN2CCCC(CNC(=O)c3ccc4c(c3)OCO4)C2)c2ccccc21 (configuration not stated)	Env fusion inh 56
N#CCCNC(=O)Cn1c(COc2ccc(Cl)cc2)nc2ccccc21	PAX8 reporter 69.7 (no result: INS-1E GSIS act, Env fusion inh)
O=C(Nc1nnc(SCC(=O)N2CCCc3ccccc32)s1)c1cccc2ccccc12	EWS-Fli block 88 (no result: miR122 inh, Statin myotox sup)
COc1ccc(/C=C/c2cc(C(=O)O)c3ccccc3n2)cc1	EWS-Fli block 70 (no result: Statin myotox sup)
O=C(Nc1ccccn1)c1cccc(S(=O)(=O)N2CCOCC2)c1	miR122 inh 159.8 (no result: INS-1E GSIS act, Env fusion inh, PAX8 reporter, EWS-Fli block)
CCc1cc(-c2n[nH]c(C)c2-c2nc3ccccc3n2C)c(O)cc1O	PAX8 reporter 120 (no result: Statin myotox sup)
COc1ccccc1CC(=O)N1CCN(c2cccc(C(F)(F)F)c2)CC1	Env fusion inh 66.0 (no result: miR122 inh, INS-1E GSIS act, PAX8 reporter, EWS-Fli block)
Cc1onc(-c2ccccc2Cl)c1C(=O)NCc1nc(-c2ccccc2)no1	Statin myotox sup 159 (no result: INS-1E GSIS act, Env fusion inh, PAX8 reporter, EWS-Fli block)
CC(C)COc1nc2ccccc2c(=O)n1OCC(=O)O	Statin myotox sup 116 (no result: INS-1E GSIS act, Env fusion inh, PAX8 reporter, EWS-Fli block)
C[C@@H]1CN([C@@H](C)CO)C(=O)Cc2cc(NC(=O)C3CCCCC3)ccc2O[C@@H]1CN(C)C(=O)NC1CCCCC1	none (no result: Env fusion inh)
Cc1cc(C(=O)OCC(=O)NCCC(C)C)c2ccccc2n1	none (no result: INS-1E GSIS act, PAX8 reporter, EWS-Fli block)
COc1ccc(/C=N/NC(=O)c2cc(-c3ccc4c(c3)OCO4)n[nH]2)cc1OC	INS-1E GSIS act 49 (no result: miR122 inh, Statin myotox sup)
ClC(Br)=C(n1cnc2ccccc21)n1cnc2ccccc21	Statin myotox sup 90.0 (no result: INS-1E GSIS act, Env fusion inh, PAX8 reporter, EWS-Fli block)
c1ccc2c(c1)CCOC2CNCCCN1CCCCC1 (configuration not stated)	Statin myotox sup 91 (no result: INS-1E GSIS act, Env fusion inh, PAX8 reporter, EWS-Fli block)
C=C(C(=O)c1ccccc1)C(c1ccccc1)C(C)C(=O)c1ccccc1 (configuration not stated)	none (no result: miR122 inh, EWS-Fli block, Statin myotox sup)
Cc1ccc(S(=O)(=O)Nc2cccc3c2O[C@H](CN(C)Cc2ccc(Cl)c(Cl)c2)[C@H](C)CN([C@H](C)CO)C3=O)cc1	Env fusion inh 85[16.7 µM]
Cc1ccc(C(=O)NNC(=O)C2CCN(Cc3ccc(Cl)c(Cl)c3)CC2)cc1	Statin myotox sup 135 (no result: INS-1E GSIS act, Env fusion inh, PAX8 reporter, EWS-Fli block)
C[C@@H]1CN([C@@H](C)CO)C(=O)c2cc(NS(=O)(=O)c3ccc(F)cc3)ccc2O[C@@H]1CN(C)S(=O)(=O)c1cccs1	none
Oc1cc(Nc2ccccc2)cc2cccnc12	PAX8 reporter 96
O=C(C/C=N/OCc1c(Cl)cccc1Cl)c1cnc(-c2ccccc2)s1	Statin myotox sup 108 (no result: INS-1E GSIS act, Env fusion inh, PAX8 reporter, EWS-Fli block)
COc1ccc2oc(C(=O)OCC(=O)N3CCN(S(=O)(=O)c4ccc(C)cc4)CC3)c(C)c2c1	none (no result: EWS-Fli block)
CCOC(=O)c1ccc(NC(=S)Nc2cccc(C)n2)cc1	INS-1E GSIS act 48 (no result: EWS-Fli block, Statin myotox sup)
C[C@H]1CCCCO[C@@H](CN(C)C(=O)Nc2ccc(C(F)(F)F)cc2)[C@@H](C)CN([C@@H](C)CO)C(=O)c2cc(NS(=O)(=O)c3ccc(Cl)cc3)ccc2O1	none (no result: Statin myotox sup)
COc1ccccc1NS(=O)(=O)c1cc(NC(=O)Nc2ccccc2)ccc1N1CCCCC1	miR122 inh 289 (no result: Env fusion inh, Statin myotox sup)
O=C(C[C@H]1C=C[C@@H](NC(=O)c2cccc(F)c2)[C@@H](CO)O1)NCc1ccc(Oc2ccccc2)cc1	Env fusion inh 80[16.7 µM] (no result: miR122 inh)
CC1(C(=O)NCc2ccco2)Cc2c(-c3ccc(C(N)=O)cc3)ccnc2O1 (configuration not stated)	none (no result: INS-1E GSIS act)
COc1ccc(OC)c2sc(N3CCc4ccccc4C3)nc12	none (no result: miR122 inh, Statin myotox sup)
CCCCCOC(=O)c1[nH]c2c(c1C)C(=O)CC(c1ccco1)C2 (configuration not stated)	miR122 inh 121.0 (no result: INS-1E GSIS act, Env fusion inh, PAX8 reporter, EWS-Fli block)
CC1(C(=O)NCc2ccccc2)Cc2c(-c3ccc(C(N)=O)cc3)ccnc2O1 (configuration not stated)	EWS-Fli block 54 (no result: INS-1E GSIS act)
COc1ccc(NC(=O)N2CCC3(CC2)CN(CC2CC2)[C@@H](CO)c2c3c3ccc(OC)cc3n2C)cc1	none (no result: miR122 inh, Env fusion inh, PAX8 reporter, EWS-Fli block, Statin myotox sup)
COc1cccc(-c2nnc3n2N=C(c2cc(OC)ccc2OC)CS3)c1	none (no result: INS-1E GSIS act, EWS-Fli block)
CC(SCc1ccccc1)C(=O)N/N=C/c1cc2c(cc1Br)OCO2 (configuration not stated)	Env fusion inh 88 (no result: INS-1E GSIS act, EWS-Fli block)
CCOc1ccc(CCNC(=O)COc2cccc(-n3cnnn3)c2)cc1OCC	INS-1E GSIS act 44
CC(C)NC(=O)N1CC2(C1)[C@@H](c1ccccc1)[C@@H](CO)N2C(=O)C1CC1	none (no result: miR122 inh, Env fusion inh, PAX8 reporter, Statin myotox sup)
C[C@@H]1CN([C@H](C)CO)C(=O)c2cc(C#C[C@@H](C)O)cnc2O[C@@H]1CN(C)C(=O)c1ccccc1F	none (no result: PAX8 reporter)
